Our source for the inhibition values is PubChem BioAssay AID571 (The Scripps Research Institute Molecular Screening Center, 2007).

Among all 65,000 compounds or so, about 640 (0.98%) were called active. For the sample, actives were picked, then their nearest neighbours and some compounds at random. Unmarked numbers belong to inactive results.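 How the source made its calls: active means inhibition above a set limit, the mean inhibition across every tested compound plus 3 SD (cut at about 29% in these data); inactive means the rest.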

Broadly, the inhibition is the change of the read-out against control, counted positive when it falls.

In the assay the target is 5-hydroxytryptamine receptor 1E (Homo sapiens) (UniProt P28566). As to the kind of experiment: blockade of human serotonin 5HT1E receptor – cell-based, HTS, primary screen (AID 571).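 Further: signal is the 460 over 535 nm emission ratio of beta-lactamase substrate; 0% = agonist plus DMSO wells and 100% = wells without agonist.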 The following applies: CHO 5-HT1E Ga15 NFAT-bla reporter, FRET, antagonist; at 6 µM; active compounds read high.
Chain of 5-hydroxytryptamine receptor 1E (Homo sapiens) (P28566 whole entry, looked up): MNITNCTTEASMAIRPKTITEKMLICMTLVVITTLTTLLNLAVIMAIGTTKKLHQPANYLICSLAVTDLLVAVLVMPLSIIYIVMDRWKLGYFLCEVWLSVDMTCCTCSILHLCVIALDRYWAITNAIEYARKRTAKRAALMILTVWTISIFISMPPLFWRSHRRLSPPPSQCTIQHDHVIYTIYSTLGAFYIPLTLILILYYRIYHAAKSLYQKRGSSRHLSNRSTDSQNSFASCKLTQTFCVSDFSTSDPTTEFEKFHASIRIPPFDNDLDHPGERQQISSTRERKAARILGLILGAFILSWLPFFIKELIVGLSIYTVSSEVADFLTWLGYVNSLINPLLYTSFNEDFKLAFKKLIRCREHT
In the case of `Cn1c(=O)[nH]c(=O)c2c1nc(N1CCN(CCO)CC1)n2CCSc1nc2ccccc2s1`, the inhibition is -9.93%. The same measure for `COC(=O)c1ccc(NC(=O)CSc2nnc(Cc3cccn3C)n2-c2ccc(F)cc2)cc1`: -7.1%. Take `C[C@H](NC(=O)OC(C)(C)C)c1nnc(SCC(N)=O)o1`: the inhibition is -6.77%. As for `CC1CC(C)CN(CC(=O)Nc2ccc(S(N)(=O)=O)cc2)C1` (stereo not drawn), the inhibition was -5.33%.

In the case of `COc1ccc2c(c1OC)C(=O)N(c1ncn[nH]1)C2`, the inhibition was -0.04%. The same measure for `C=CCn1c(COc2ccccc2C)nnc1SCC(=O)O`: 10.3%.

With `Cn1cccc1Cc1nnc(SCC(=O)NCc2ccc3c(c2)OCO3)n1CCc1ccccc1`, the inhibition is -2.19%. With `O=C(CN1C(=O)CSc2ncccc21)N1CCOCC1` the figure was 16.6%; with `Cc1cccc(NC(=O)CSc2nnc(NC(=O)CN3CCOCC3)s2)c1`, -3.22%; with `C/C(=C\C(=O)c1cccnc1)Nc1ccc(C)c(C)c1`, -0.61%.

Regarding `Cc1nn(Cc2ccc(Cl)c(Cl)c2)c(C)c1NC(=O)c1cc(C2CC2)on1`, the inhibition was 34.3% (active). `COc1ccc(Nc2oc(-c3ccccc3Cl)nc2C#N)cc1`: the inhibition was 75% (active). For `O=C(CSc1nnc(-c2cccnc2)n1Cc1ccco1)c1ccc(Cl)cc1`, the inhibition was 11%. For the molecule `CCCOc1ccccc1C1CC(=O)Nc2cc3c(cc21)OCO3` (stereo not drawn), the inhibition was 52.8% (active). With `COC(=O)c1ccc(NC(=O)CN(c2ccc(C)cc2)S(=O)(=O)c2c(C)n[nH]c2C)cc1` the figure was 3.08%. The same measure for `CCOC(=O)N1CCC(NC(=O)Cc2cn(C)c3ccccc23)CC1`: -14.8%; for `COC(=O)c1ccc(NCC(=O)c2ccccc2)cc1`: -2.89%; for `COc1ccccc1-n1nnnc1S(=O)(=O)Cc1ccc(Cl)cc1`: 29.9% (active). With `CC1CCCC(C)N1CCCNC(=O)c1cc2c(=O)n(C)c3ccccc3c2n1C` (stereo not drawn), the inhibition was -8.37%. On to `CCn1c2c(c3ccc(OC)cc31)CCCC2=O`, for which the inhibition was 4.52%. The same measure for `CCOc1ccc(Nc2oc(Cc3ccccc3)nc2C#N)cc1`: -1.52%; for `COc1ccc(-c2cc(C(F)(F)F)nc(S(C)(=O)=O)n2)cc1OC`: 70.8% (active); for `CCOc1ccccc1C1CC(c2ccc(Cl)cc2)Nc2nc(N)nn21` (stereo not drawn): 4.62%.

Turning to `Cc1ccc(-n2ncc3c(=O)[nH]cnc32)c(C)c1`, the inhibition was 13%. As to `COCCN1Cc2cccc(C(=O)Nc3ccccc3OC)c2C1=O`, the inhibition is 8.66%. With `CCSc1ncnc2c(C#N)c3n(c12)CCCCC3` the figure was 47.6% (active). The same measure for `COc1ccc(NC2CC(=O)N(C)C2=O)cc1` (stereo not drawn): -0.34%; for `Cc1cc(C(=O)OCC(=O)c2c(N)n(C)c(=O)n(C)c2=O)c(C)o1`: -2.61%. The same measure for `O=C1c2ccccc2-c2ncnc3c(N4CCOCC4)cc(N4CCOCC4)c1c23`: 38.7% (active); for `Nc1ccc(-c2nnc(-c3ccc(-c4ccccc4)cc3)o2)cc1`: -0.45%.

As to `CC1(C)CC(=O)C=C(NCCCNC2CCCCC2)C1`, the inhibition was 7.98%. As to `Cc1ccccc1NC(=O)c1cc(S(=O)(=O)N2CCOCC2)cs1`, the inhibition was -6.32%. With `COc1ccc(NC(=O)c2c(SC)nsc2SC)cc1` the figure was 3.42%; with `COc1ccc(S(=O)(=O)NC(CC(=O)NCc2ccccc2OC)c2ccco2)cc1` (stereo not drawn), -1.55%. With `O=C(CNC(=O)c1ccc(Cl)cc1Cl)NCC(=O)Nc1ccccc1N1CCOCC1` the figure was 5.85%. For `Cc1noc(C)c1S(=O)(=O)N1CCCC(C(=O)Nc2nccs2)C1` (stereo not drawn), the inhibition was 6.69%.

For the molecule `CCSC(C)CC1C/C(=N/O)c2c(C)noc2C1` (stereo not drawn), the inhibition is 21.4%.

As to `Cc1ccc(-n2ncc3c2ncn2nc(-c4ccco4)nc32)c(C)c1`, the inhibition was 40% (active). Regarding `CCOCCN(C=O)c1cccc(OC)c1`, the inhibition is -9.77%. With `O=C(CN1CCN(S(=O)(=O)c2ccc(F)cc2)CC1)Nc1ccccc1F` the figure was 2.85%; with `CC(C)(C)c1cc(C(=O)NCc2cccnc2)ccn1`, -1.08%. The same measure for `CCOC(=O)c1ccc(-c2ccc(C(=O)Nc3cccnc3)o2)cc1`: 10.9%; for `CCCCC(=O)Nc1ccc2c(c1)OCCO2`: -10.5%.

With `CN(C)CCCNC(=O)c1ccc2[nH]c3ccccc3c2c1`, the inhibition was -3.46%.

In the case of `COCCNc1nc(-n2nc(C)cc2C)nc2sc3c(c12)CCCC3`, the inhibition is 22.7%. The same measure for `c1ccc(-c2cn3cccnc3n2)cc1`: -0.19%; for `COc1ccc(CCNC(=O)c2ccc3c(c2)NC(=O)C(N2CCOCC2)S3)cc1OC` (stereo not drawn): -4.16%; for `CCCCNC(=O)CSc1nccn1Cc1ccccc1`: 3.33%. Turning to `COc1ccc(CCNS(=O)(=O)c2ccc(C(=O)NCc3ccco3)cc2)cc1OC`, the inhibition was -13.4%. The same measure for `CCC(=O)N(Cc1cc2cc(OC)ccc2[nH]c1=O)c1ccccc1C`: 15.6%; for `O=C(Nc1ccccc1N1CCCCC1)c1cccc(F)c1`: -0.39%. On to `Cc1nc2cc(-c3ccc(F)cc3)nn2c(N2CCOCC2)c1C`, for which the inhibition was -1.31%.

`CCC(C)(C)n1nnnc1C(c1cccs1)N1CCN(c2nc3ccccc3s2)CC1` (stereo not drawn): the inhibition is 3.71%.

Regarding `CC1(C)Oc2ccc3ccc(=O)oc3c2/C(=C/NCCO)C1=O`, the inhibition is -8.4%. Take `COCC(C)n1c(SCc2ccc(C(=O)OC)o2)nc2ccccc2c1=O` (stereo not drawn): the inhibition was 24.9%. For the molecule `COc1cc(-c2nnc(Cn3cc(C(F)(F)F)ccc3=O)o2)cc(OC)c1OC`, the inhibition was 29% (active). The same measure for `COCCNC(=O)C(C#N)c1nc2ccccc2nc1N1CCN(Cc2ccc3c(c2)OCO3)CC1` (stereo not drawn): 2.9%. With `COCCOC(=O)C1=C(C)NC(=O)CC1c1cc2c(cc1Br)OCO2` (stereo not drawn), the inhibition is -1.17%. In the case of `N#Cc1nc(-c2ccc(OCc3ccccc3)cc2)oc1NCCCN1CCOCC1`, the inhibition was 0.01%. Consider `O=S(=O)(NCc1ccccn1)c1ccc(F)cc1`, for which the inhibition is 0.49%.

For `CN1CCN(Cc2nc3c(c(=O)n(C)c(=O)n3C)n2Cc2cccc3ccccc23)CC1`, the inhibition is 1.52%.

Take `COc1ccc(-c2ccc(Nc3ccc(S(=O)(=O)N4CCCC4)cc3)nn2)cc1OC`: the inhibition was 20.8%. With `Fc1ccc2[nH]c3c(N4CCSCC4)ncnc3c2c1` the figure was 54.9% (active).
